Assay results reported in the supplement of paper PMC11732987, “Enantioselective OTUD7B fragment discovery through chemoproteomics screening and high-throughput optimisation” (Communications Chemistry, 2025).

Assays:
Assay in all cases: log2 ratio of Biotin-Ahx-Ub-VS probe labelling (fragment/DMSO); higher = less target engagement (more negative = stronger competition), active = hit call of the paper (q ≤ 0.05, log2 ratio ≤ -1)
Conditions in all cases: compound concentration: 200 uM; treatment time: 3 h
USP34 = USP34 (UniProt Q70CQ2)
Sequence of USP34 (Q70CQ2 whole entry, the tested form may be a part): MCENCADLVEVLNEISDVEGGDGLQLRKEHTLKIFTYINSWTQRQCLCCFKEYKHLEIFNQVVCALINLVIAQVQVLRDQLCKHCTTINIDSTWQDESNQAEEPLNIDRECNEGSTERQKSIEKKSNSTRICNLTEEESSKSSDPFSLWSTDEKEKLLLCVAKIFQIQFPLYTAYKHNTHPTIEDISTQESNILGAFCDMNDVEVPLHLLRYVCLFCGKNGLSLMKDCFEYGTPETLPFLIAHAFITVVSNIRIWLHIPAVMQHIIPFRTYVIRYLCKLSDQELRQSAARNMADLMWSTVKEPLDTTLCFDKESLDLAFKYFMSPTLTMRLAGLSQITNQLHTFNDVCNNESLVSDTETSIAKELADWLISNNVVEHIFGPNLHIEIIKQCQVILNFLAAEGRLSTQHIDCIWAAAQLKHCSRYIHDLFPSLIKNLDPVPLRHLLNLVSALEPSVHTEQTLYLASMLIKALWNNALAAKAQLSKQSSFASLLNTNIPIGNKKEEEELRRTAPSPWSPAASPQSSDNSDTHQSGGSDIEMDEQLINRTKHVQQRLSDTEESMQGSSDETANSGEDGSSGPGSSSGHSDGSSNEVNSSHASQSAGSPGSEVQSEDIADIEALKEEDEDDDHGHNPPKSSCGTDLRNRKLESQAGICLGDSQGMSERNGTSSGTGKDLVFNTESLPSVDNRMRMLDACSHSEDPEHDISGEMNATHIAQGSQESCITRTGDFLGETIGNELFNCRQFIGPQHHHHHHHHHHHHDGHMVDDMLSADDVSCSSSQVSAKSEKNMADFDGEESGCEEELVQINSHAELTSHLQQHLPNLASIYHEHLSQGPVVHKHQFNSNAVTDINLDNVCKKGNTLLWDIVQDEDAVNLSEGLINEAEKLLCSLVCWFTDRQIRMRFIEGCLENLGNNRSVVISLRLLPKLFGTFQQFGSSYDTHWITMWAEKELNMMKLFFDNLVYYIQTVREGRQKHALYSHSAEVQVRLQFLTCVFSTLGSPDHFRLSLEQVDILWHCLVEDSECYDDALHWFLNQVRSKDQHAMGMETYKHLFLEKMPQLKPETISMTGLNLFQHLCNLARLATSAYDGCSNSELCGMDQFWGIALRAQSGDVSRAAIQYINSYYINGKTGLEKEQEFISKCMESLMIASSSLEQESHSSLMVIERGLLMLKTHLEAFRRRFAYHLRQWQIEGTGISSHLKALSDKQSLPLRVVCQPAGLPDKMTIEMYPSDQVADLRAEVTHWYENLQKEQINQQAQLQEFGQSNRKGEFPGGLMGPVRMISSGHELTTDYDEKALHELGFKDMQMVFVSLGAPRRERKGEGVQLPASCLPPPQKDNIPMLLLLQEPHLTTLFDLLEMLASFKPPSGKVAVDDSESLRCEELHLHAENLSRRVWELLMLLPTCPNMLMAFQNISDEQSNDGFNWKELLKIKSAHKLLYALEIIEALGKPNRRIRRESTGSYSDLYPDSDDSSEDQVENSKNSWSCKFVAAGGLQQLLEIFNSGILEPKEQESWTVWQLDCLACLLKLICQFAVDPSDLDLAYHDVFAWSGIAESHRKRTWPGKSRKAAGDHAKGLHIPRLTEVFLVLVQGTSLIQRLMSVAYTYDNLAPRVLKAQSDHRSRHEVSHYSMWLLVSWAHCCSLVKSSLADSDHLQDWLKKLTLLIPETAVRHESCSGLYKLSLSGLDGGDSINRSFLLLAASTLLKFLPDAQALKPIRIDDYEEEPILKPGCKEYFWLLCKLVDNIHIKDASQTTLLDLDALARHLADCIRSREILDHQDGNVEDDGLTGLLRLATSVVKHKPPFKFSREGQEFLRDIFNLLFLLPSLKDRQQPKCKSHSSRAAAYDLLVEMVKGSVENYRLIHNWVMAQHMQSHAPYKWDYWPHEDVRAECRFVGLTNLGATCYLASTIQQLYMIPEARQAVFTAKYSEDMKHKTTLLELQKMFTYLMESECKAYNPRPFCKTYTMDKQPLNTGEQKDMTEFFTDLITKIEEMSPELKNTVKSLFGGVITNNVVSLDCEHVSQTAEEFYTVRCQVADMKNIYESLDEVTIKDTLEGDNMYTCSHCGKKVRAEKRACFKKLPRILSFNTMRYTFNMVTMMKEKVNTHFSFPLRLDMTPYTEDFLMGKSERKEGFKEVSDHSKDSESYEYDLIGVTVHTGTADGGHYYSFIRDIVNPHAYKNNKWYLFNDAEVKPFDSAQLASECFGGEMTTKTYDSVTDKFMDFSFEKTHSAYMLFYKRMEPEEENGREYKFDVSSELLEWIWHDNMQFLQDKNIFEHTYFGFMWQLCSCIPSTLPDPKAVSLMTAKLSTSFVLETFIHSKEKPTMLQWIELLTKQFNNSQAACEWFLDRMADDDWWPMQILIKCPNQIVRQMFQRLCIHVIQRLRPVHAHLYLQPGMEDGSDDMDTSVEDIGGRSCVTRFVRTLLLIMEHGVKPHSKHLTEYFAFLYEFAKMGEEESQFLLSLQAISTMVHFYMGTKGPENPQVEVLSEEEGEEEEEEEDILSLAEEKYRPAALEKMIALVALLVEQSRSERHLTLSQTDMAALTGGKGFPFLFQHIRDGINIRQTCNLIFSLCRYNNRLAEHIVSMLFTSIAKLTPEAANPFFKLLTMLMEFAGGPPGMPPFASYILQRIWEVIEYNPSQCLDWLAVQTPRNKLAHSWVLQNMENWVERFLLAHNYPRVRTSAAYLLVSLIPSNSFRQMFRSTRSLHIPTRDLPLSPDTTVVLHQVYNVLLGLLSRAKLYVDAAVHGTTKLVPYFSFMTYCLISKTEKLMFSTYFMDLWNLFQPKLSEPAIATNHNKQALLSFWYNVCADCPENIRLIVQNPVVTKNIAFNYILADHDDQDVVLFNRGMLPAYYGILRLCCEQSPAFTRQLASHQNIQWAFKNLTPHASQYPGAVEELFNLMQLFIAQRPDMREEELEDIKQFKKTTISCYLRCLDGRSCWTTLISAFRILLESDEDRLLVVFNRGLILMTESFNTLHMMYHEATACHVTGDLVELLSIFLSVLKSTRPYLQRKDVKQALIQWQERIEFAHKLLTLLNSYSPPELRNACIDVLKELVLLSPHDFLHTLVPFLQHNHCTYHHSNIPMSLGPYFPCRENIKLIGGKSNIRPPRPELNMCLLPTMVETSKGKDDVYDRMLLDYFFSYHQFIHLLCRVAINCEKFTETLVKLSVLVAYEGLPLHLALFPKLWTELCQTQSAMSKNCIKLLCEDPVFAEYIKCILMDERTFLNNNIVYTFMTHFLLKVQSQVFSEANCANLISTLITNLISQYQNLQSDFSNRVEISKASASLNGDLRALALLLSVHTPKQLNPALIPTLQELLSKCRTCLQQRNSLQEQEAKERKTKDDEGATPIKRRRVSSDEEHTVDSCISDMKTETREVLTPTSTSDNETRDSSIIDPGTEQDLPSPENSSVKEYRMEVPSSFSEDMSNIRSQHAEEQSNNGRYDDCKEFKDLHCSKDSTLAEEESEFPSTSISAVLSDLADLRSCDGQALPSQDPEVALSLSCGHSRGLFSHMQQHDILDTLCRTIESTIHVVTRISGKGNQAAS
In short: (§1)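 HEK293T lysate (495 µg per sample, in Tris/CHAPS/IGEPAL buffer with protease inhibitors) was exposed in triplicate for 3 h to fragment at 200 µM or to vehicle, then to Biotin-Ahx-Ub-VS at 0.5 µM final for 1 h. Labelled DUBs were enriched on NeutrAvidin, digested with LysC and trypsin, and analysed by diaPASEF LC-MS/MS. Spectronaut label-free quantities were normalised to the global median, and values are average log2 ratios of fragment over vehicle from an unpaired t-test. Only proteins with ≥2 unique peptides were used.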

USP36 = biological target: T1, USP36 (UniProt Q9P275)
T1 sequence (whole entry): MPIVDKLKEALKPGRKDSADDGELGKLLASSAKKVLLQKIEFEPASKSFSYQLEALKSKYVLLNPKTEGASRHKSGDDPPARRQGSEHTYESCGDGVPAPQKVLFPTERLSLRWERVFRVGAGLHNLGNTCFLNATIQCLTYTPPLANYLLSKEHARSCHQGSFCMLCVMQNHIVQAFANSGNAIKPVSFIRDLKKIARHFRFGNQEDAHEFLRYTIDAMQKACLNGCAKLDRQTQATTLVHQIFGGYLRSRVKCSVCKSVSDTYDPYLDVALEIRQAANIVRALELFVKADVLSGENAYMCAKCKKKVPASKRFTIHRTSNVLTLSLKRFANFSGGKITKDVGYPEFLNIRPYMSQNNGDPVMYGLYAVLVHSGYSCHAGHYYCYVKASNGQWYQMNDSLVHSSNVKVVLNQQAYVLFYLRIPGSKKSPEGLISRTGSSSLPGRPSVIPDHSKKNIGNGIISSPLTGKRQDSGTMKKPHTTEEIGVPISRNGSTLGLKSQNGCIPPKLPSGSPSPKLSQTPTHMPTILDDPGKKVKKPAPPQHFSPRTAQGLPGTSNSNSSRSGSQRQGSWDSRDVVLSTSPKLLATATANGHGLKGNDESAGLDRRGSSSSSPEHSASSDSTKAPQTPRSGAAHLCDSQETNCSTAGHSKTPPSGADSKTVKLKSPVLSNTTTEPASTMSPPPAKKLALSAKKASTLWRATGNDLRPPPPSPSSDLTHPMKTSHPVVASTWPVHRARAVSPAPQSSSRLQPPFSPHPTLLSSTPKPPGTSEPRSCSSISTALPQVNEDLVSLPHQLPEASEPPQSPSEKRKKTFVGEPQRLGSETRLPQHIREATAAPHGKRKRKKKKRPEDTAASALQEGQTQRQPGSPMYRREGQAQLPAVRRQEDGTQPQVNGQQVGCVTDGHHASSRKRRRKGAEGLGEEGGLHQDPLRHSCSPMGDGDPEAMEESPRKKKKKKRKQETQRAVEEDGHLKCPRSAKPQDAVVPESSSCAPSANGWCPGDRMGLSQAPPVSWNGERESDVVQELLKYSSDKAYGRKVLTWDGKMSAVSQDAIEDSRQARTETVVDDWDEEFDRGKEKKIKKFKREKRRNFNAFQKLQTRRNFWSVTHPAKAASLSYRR
In short: as §1

USP38 = biological target: T2, USP38 (UniProt Q8NB14)
T2 sequence (whole entry): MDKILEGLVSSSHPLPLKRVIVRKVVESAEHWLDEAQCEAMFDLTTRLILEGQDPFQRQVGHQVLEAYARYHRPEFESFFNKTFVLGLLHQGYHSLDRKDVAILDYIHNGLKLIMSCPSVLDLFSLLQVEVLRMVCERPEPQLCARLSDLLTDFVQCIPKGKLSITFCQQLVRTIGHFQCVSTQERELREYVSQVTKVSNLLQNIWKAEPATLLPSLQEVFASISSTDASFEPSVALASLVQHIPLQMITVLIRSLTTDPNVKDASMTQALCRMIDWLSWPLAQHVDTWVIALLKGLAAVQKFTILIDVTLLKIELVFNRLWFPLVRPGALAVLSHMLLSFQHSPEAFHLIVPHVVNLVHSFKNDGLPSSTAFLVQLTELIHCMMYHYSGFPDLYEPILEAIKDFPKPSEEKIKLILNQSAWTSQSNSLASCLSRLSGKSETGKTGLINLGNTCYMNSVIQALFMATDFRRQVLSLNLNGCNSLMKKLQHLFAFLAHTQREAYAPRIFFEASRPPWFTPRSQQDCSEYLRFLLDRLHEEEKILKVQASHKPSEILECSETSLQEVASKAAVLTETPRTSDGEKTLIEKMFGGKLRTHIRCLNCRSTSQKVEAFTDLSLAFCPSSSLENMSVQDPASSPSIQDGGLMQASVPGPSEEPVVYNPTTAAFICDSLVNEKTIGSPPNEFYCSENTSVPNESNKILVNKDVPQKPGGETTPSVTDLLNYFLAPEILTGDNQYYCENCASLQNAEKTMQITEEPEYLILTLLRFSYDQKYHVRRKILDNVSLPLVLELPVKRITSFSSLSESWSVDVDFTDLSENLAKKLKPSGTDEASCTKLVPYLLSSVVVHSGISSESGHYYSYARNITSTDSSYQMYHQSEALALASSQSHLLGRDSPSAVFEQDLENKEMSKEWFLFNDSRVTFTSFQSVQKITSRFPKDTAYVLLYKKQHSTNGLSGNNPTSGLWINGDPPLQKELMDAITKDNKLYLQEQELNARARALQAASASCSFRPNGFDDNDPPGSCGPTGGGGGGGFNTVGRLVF
In short: as §1

USP39 = biological target: T3, USP39 (UniProt Q53GS9)
T3 sequence (whole entry): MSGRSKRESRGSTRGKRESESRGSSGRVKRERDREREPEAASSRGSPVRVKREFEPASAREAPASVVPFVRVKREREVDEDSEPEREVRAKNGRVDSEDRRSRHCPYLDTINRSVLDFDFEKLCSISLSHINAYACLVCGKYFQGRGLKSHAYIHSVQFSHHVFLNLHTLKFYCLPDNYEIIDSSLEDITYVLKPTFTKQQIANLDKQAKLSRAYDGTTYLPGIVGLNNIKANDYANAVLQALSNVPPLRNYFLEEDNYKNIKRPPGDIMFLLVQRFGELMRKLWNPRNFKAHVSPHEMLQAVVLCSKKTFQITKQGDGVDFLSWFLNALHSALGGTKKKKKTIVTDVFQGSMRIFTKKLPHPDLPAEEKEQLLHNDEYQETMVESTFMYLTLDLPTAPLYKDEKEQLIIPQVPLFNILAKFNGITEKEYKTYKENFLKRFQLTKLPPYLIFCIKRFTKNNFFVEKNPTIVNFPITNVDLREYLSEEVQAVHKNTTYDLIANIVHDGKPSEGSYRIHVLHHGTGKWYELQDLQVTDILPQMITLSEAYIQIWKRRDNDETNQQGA
In short: as §1

USP4 = biological target: T4, USP4 (UniProt Q13107)
T4 sequence (whole entry): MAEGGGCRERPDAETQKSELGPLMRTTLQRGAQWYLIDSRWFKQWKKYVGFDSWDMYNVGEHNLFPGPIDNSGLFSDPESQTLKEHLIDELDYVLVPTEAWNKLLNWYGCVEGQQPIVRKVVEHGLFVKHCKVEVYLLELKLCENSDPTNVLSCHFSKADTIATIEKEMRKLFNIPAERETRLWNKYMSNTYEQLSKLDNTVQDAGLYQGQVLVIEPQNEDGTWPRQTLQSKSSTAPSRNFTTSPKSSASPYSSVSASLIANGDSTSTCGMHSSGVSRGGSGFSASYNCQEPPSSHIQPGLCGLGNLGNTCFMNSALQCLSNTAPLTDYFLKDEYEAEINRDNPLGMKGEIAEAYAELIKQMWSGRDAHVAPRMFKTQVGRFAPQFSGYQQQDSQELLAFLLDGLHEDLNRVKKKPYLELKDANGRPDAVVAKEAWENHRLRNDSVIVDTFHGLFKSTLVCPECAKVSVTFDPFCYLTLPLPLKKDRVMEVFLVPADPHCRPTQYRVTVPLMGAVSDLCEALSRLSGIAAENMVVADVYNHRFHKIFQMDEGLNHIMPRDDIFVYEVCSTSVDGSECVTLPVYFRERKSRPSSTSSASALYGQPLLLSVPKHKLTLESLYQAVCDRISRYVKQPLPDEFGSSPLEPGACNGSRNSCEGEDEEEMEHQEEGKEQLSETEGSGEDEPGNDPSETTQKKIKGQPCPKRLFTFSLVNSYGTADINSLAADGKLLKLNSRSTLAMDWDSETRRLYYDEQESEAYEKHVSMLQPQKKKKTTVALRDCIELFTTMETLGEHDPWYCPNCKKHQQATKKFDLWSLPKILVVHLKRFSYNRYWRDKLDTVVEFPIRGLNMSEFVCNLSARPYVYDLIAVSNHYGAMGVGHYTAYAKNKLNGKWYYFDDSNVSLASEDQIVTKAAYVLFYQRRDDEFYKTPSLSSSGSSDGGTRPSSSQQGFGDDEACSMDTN
In short: as §1

Measured: log2 ratio of Biotin-Ahx-Ub-VS probe labelling

O=C(CCl)NCc1ccc(N2CCOCC2)nc1
inactive: USP34 -0.0991 | USP36 -0.161 | USP38 -0.0678 | USP39 -0.00187 | USP4 0.0133
